In the supplement of paper PMC10849652:
Of roughly 7,900 targets only a part is listed; those with a hit were picked by preference. About 0.6% of all pairs of compound and target were hits.

Key:
Assay in all cases: log2 fold change, soluble protein after heating vs DMSO (PISA); higher = thermal stabilisation; K562 cells, 10 uM, 30 min; active = over 0.2 and 3.5 SD of the protein, either way, in both replicates (recomputed)
filanesib = compound: CON(C)C(=O)N1N=C(c2cc(F)ccc2F)S[C@@]1(CCCN)c1ccccc1 [filanesib]
Outline: (§1)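 Thermal stability values are relative to control samples and come from duplicates. They are expressed as log2 fold changes. For measurement, K562 cells (2×10^6 cells/mL) received 10 μM compound for 30 min, and aliquots were heated for 3 min over 48°C-58°C, pooled, and extracted at 4°C in PBS with 0.5% NP-40. Soluble protein, the supernatant after 21,000xg for 90 min, was quantified by TMTpro 16plex LC-MS/MS with equalised channel sums.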

zotarolimus = compound: CO[C@H]1C[C@@H]2CC[C@@H](C)[C@@](O)(O2)C(=O)C(=O)N2CCCC[C@H]2C(=O)O[C@H]([C@H](C)C[C@@H]2CC[C@H](n3cnnn3)[C@H](OC)C2)CC(=O)[C@H](C)/C=C(\C)[C@@H](O)[C@@H](OC)C(=O)[C@H](C)C[C@H](C)/C=C/C=C/C=C/1C [zotarolimus]
Outline: as §1

idasanutlin = compound: COc1cc(C(=O)O)ccc1NC(=O)[C@@H]1N[C@@H](CC(C)(C)C)[C@](C#N)(c2ccc(Cl)cc2F)[C@H]1c1cccc(Cl)c1F [idasanutlin]
Outline: as §1

alisertib = compound: COc1cc(Nc2ncc3c(n2)-c2ccc(Cl)cc2C(c2c(F)cccc2OC)=NC3)ccc1C(=O)O [alisertib]
Outline: as §1

[1] = compound: COc1cc2nc(-c3cc(F)ccc3O)nc(N[C@@H]3CNC[C@H]3C(C)(C)O)c2cc1OC
Outline: as §1

gefitinib = compound: COc1cc2ncnc(Nc3ccc(F)c(Cl)c3)c2cc1OCCCN1CCOCC1 [gefitinib]
Outline: as §1

[2] = compound: COc1cccc2cc(-c3nc([C@H]4CC[C@H](C(=O)O)CC4)n4ncnc(N)c34)[nH]c12
Outline: as §1

lapatinib = compound: CS(=O)(=O)CCNCc1ccc(-c2ccc3ncnc(Nc4ccc(OCc5cccc(F)c5)c(Cl)c4)c3c2)o1 [lapatinib]
Outline: as §1

pictilisib = compound: CS(=O)(=O)N1CCN(Cc2cc3nc(-c4cccc5[nH]ncc45)nc(N4CCOCC4)c3s2)CC1 [pictilisib]
Outline: as §1

[3] = compound: CS(=O)(=O)c1ccc(-c2cnc(N)c(C(=O)Nc3ccccc3)n2)cc1
Outline: as §1

[4] = compound: C[C@@H]1COCCN1C2=NC(=NC(=C2)C3(CC3)S(=O)(=O)C)C4=C5C=CNC5=CC=C4
Outline: as §1

[5] = compound: C[C@H](C1=CC=C(C=C1)C(=O)NC2=C3C=CNC3=NC=C2)N
Outline: as §1

duvelisib = compound: C[C@H](Nc1ncnc2nc[nH]c12)c1cc2cccc(Cl)c2c(=O)n1-c1ccccc1 [duvelisib]
Outline: as §1

gandotinib = compound: Cc1cc(Nc2cc(CN3CCOCC3)c3nc(C)c(Cc4ccc(Cl)cc4F)n3n2)n[nH]1 [gandotinib]
Outline: as §1

tozasertib = compound: Cc1cc(Nc2cc(N3CCN(C)CC3)nc(Sc3ccc(NC(=O)C4CC4)cc3)n2)n[nH]1 [tozasertib]
Outline: as §1

[6] = compound: Cc1cc(SCc2sc(-c3ccc(C(F)(F)F)cc3)nc2C)ccc1OCC(=O)O
Outline: as §1

ispinesib = compound: Cc1ccc(C(=O)N(CCCN)[C@@H](c2nc3cc(Cl)ccc3c(=O)n2Cc2ccccc2)C(C)C)cc1 [ispinesib]
Outline: as §1

[7] = compound: COC1=CC=C(C=C1)CN2C=CC3=C2C=C(C=C3)C(=O)NO
Outline: as §1

crizotinib = compound: C[C@@H](Oc1cc(-c2cnn(C3CCNCC3)c2)cnc1N)c1c(Cl)ccc(F)c1Cl [crizotinib]
Outline: as §1

doramapimod = compound: Cc1ccc(-n2nc(C(C)(C)C)cc2NC(=O)Nc2ccc(OCCN3CCOCC3)c3ccccc23)cc1 [doramapimod]
Outline: as §1

Measured: log2 fold change

RRP36 (UniProt Q96EU6)
Sequence of UniProt Q96EU6 (Q96EU6 whole entry, looked up): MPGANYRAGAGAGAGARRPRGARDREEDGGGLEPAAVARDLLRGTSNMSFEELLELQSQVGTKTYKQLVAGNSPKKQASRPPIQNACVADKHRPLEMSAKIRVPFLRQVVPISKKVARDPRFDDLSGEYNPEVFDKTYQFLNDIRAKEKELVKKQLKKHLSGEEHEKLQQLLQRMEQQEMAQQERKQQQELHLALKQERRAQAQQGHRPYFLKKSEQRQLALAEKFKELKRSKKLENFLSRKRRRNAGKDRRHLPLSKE
inactive: filanesib 0.372 | zotarolimus -0.054 | idasanutlin 0.203 | alisertib -0.217 | [1] 0.01 | gefitinib -0.042 | [2] -0.268 | lapatinib 0.088 | pictilisib -0.181 | [3] -0.115 | [4] -0.645 | [5] 0.271 | duvelisib -0.16 | gandotinib 0.182 | tozasertib 0.031 | [6] 0.022 | ispinesib 0.043

RUNX1 isoform 8 (UniProt Q01196)
Sequence of UniProt Q01196 (Q01196 whole entry, looked up): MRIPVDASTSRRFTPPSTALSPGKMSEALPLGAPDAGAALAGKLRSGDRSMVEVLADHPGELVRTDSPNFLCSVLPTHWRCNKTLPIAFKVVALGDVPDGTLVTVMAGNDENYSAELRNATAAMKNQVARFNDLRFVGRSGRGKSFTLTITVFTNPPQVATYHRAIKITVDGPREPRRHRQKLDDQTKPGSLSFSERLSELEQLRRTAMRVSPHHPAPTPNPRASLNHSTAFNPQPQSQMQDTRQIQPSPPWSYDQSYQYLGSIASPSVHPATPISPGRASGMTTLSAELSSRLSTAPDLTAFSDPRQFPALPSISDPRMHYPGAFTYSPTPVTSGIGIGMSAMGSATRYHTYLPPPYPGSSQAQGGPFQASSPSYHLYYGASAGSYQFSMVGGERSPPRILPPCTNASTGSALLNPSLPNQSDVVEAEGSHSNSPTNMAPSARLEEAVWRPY
inactive: [7] -0.055 | filanesib -0.084 | idasanutlin 0.075 | alisertib -0.292 | [1] 0.053 | gefitinib -0.074 | [2] -0.011 | lapatinib -0.001 | pictilisib 0.24 | [3] 0.106 | crizotinib -0.066 | [4] 0.089 | duvelisib -0.045 | gandotinib 0.088 | [6] 0.178 | doramapimod 0.054 | ispinesib 0.155

RNF41 (UniProt Q9H4P4)
Sequence of UniProt Q9H4P4 (Q9H4P4 whole entry, looked up): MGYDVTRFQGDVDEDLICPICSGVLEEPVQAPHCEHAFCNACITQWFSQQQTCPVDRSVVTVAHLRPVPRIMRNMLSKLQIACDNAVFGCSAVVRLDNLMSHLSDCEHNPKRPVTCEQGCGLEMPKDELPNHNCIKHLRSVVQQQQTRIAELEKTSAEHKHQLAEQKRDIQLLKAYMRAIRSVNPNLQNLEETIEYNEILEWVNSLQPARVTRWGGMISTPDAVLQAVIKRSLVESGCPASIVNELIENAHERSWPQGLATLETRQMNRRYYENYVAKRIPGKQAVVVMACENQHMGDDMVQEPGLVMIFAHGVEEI
inactive: idasanutlin -0.031

ROMO1 (UniProt P60602)
Sequence of UniProt P60602 (P60602 whole entry, looked up): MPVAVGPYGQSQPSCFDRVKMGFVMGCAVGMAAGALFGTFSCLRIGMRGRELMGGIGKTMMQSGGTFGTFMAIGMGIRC
inactive: filanesib -0.024 | zotarolimus -0.069 | idasanutlin 0.044 | alisertib 0.005 | [1] -0.024 | gefitinib 0.034 | [2] 0.033 | lapatinib -0.079 | pictilisib 0.035 | [3] 0.023 | [4] 0.121 | [5] 0.064 | duvelisib 0.117 | gandotinib -0.033 | tozasertib -0.003 | [6] -0.059 | ispinesib -0.061

SF3B5 (UniProt Q9BWJ5)
Sequence of UniProt Q9BWJ5 (Q9BWJ5 whole entry, looked up): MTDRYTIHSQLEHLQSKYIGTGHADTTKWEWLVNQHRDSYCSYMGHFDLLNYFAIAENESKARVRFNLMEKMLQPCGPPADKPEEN
inactive: [7] 0.19 | filanesib 0.2 | idasanutlin 0.085 | alisertib -0.122 | [1] -0.026 | gefitinib 0.027 | [2] 0.044 | lapatinib -0.051 | pictilisib -0.069 | [3] 0.027 | crizotinib -0.012 | [4] 0.176 | duvelisib 0.358 | gandotinib 0.087 | tozasertib -0.152 | [6] 0.002 | doramapimod -0.089

RAB3D (UniProt O95716)
Sequence of UniProt O95716 (O95716 whole entry, looked up): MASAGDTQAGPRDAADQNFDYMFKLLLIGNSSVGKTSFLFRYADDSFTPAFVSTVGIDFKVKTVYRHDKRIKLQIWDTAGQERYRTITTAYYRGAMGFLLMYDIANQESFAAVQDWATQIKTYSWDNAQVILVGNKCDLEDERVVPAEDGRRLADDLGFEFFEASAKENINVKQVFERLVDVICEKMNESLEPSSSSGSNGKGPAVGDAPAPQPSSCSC
inactive: zotarolimus -0.08 | idasanutlin 0.026 | alisertib 0.007 | [1] 0.002 | gefitinib 0.243 | [2] -0.07 | lapatinib 0.002 | pictilisib -0.153 | [5] -0.031 | duvelisib -0.106 | gandotinib 0.083 | tozasertib 0.021 | [6] -0.115 | ispinesib 0.2

RICTOR isoform 3 (UniProt Q6R327)
Sequence of UniProt Q6R327 (Q6R327 whole entry, looked up): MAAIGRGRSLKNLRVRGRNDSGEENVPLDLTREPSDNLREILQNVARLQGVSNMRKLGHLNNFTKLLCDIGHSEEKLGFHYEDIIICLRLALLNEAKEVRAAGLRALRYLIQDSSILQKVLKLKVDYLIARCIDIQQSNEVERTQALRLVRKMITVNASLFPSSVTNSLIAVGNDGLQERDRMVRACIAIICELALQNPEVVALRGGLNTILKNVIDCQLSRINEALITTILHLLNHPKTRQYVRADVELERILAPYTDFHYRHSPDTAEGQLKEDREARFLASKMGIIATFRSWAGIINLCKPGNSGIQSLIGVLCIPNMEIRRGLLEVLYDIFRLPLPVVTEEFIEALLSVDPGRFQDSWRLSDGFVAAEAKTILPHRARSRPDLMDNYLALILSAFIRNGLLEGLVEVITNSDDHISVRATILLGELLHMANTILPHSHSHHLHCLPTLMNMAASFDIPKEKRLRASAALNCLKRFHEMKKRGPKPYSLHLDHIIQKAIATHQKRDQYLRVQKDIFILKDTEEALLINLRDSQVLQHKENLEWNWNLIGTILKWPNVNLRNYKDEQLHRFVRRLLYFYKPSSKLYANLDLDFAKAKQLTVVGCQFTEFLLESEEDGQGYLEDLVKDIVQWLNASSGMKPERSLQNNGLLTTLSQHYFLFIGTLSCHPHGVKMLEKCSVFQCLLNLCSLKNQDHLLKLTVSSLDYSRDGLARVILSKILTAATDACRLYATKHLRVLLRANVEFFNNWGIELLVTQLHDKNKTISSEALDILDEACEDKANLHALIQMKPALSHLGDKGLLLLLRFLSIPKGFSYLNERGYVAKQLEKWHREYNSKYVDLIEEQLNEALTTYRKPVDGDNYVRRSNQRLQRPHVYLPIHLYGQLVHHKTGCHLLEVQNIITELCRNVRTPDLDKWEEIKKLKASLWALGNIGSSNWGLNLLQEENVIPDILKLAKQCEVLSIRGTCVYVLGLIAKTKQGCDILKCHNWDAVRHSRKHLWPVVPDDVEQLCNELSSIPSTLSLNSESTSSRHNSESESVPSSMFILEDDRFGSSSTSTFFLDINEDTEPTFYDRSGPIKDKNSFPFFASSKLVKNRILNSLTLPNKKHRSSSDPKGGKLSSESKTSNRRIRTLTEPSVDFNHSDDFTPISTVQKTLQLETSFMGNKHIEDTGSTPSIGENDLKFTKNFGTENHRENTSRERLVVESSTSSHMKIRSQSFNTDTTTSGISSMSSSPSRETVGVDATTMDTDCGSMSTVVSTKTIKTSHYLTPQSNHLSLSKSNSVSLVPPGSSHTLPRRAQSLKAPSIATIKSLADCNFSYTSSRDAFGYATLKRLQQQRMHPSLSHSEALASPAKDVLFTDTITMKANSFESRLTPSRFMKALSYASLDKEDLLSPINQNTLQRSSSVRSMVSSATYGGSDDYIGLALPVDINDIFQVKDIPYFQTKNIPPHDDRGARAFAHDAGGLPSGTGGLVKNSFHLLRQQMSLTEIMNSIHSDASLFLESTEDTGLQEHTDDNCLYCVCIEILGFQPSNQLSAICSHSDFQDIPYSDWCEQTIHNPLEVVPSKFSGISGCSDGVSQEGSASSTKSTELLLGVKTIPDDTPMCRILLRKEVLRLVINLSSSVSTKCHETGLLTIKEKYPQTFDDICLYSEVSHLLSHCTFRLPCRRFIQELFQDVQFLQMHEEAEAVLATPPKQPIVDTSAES
inactive: filanesib -0.028 | idasanutlin -0.066 | [1] 0.003 | gefitinib 0.059 | lapatinib 0.186 | pictilisib -0.062 | [3] -0.017 | [4] -0.146 | duvelisib -0.027 | gandotinib -0.015 | tozasertib -0.127 | [6] -0.072

RPS3 (UniProt E9PJN9)
inactive: pictilisib 0.129 | duvelisib 0.102 | gandotinib -0.017 | tozasertib -0.215 | [6] 0.148 | ispinesib -0.224

RALGPS2 (UniProt Q86X27)
Sequence of UniProt Q86X27 (Q86X27 whole entry, looked up): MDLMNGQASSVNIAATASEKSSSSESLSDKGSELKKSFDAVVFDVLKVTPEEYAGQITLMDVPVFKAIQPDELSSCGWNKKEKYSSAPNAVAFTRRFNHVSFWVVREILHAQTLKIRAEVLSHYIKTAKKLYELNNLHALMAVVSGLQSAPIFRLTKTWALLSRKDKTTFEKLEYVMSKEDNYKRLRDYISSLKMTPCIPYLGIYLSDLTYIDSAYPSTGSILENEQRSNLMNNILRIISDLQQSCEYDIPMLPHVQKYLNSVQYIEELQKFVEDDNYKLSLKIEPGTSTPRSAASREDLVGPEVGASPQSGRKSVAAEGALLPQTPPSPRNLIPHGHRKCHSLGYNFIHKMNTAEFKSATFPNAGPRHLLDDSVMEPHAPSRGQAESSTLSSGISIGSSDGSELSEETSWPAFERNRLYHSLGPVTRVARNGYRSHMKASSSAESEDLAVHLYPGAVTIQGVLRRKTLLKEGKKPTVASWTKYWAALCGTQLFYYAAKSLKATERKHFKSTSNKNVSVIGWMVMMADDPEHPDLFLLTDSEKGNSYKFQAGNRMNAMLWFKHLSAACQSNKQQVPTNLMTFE
inactive: [7] 0.246 | zotarolimus 0.038 | idasanutlin -0.062 | alisertib 0.109 | [2] 0.132 | pictilisib 0.165 | crizotinib -0.237 | [4] -0.199 | [5] 0.222 | duvelisib -0.117 | gandotinib 0.08 | tozasertib -0.112 | [6] 0.106 | doramapimod 0.289
